The values below come from the OligoGym collection.
Note: reference of the scale not given here.

The first assay has as its target CHST7. The assay can be described thus: pooled miR-30 sensor sort-seq; sequence = guide strand. Particulars: shRNA.
In the case of TACCAAATCACATCTCTTCTTT, the sensor-assay potency score (higher = more potent) was -0.0966.
Turning to TCCTTGATGACCACCACCGGGT, the sensor-assay potency score (higher = more potent) was -1.07.
Turning to TTGGTAGCAAGTCAAGTCCCAG, the sensor-assay potency score (higher = more potent) was -1.13.
Consider AACAGCAGCGCGAACTTGCAGT, for which the sensor-assay potency score (higher = more potent) was -0.918.
Still for that read-out and setting: the figure for TTACTGGAAACTTCATCTCAAC is -1.13; for TTTTCGTCCAGACACCTGCTGG it is -1.07.
Take TACAAGTAGAAAACGTCCGGGT: the sensor-assay potency score (higher = more potent) was 0.0569.
For TAGATGTGCTGCTTCTCGCGAG, the sensor-assay potency score (higher = more potent) was -0.296.
For ATACAAGTAGAAAACGTCCGGG, the sensor-assay potency score (higher = more potent) was 0.117.
TAAATATCCACATTGCACTGTC came in with a sensor-assay potency score (higher = more potent) of 0.728.
Still for that read-out and setting: then TTGGGAACCGAGGAGACTGGTT, with -0.796.

For the next assay, the target named is CHSY1. Described as above. Particulars: shRNA.
For the sequence TAAATCTCACAAACATGTCGAA, the sensor-assay potency score (higher = more potent) is -0.309.
With TTGAAGTCAATGATGCGCCCTC, the sensor-assay potency score (higher = more potent) was -0.291.
On the same count and under the same terms, the figure for TTTTGCTGAAAGTCTGCTGTAA is -0.0624; for TTGCTCGACATCGCTGAAGGAA it is -0.494.
In turn, TTTATCTTTGGGTTCTTTGTGC displayed a sensor-assay potency score (higher = more potent) of 0.332.
With TTAACAATCACAACAGAACATT, the sensor-assay potency score (higher = more potent) was -1.42.
Same read-out and setting: then TTGTGCTCACTCTTCGACCCAG, with -0.424; and TTCTTTGTGCTCACTCTTCGAC, with -0.347.
Take TTTCCCACTATAAACAATCTTT: the sensor-assay potency score (higher = more potent) is -0.597.
Take TTTTACTGTAACTTGGATCATT: the sensor-assay potency score (higher = more potent) is -0.393.
On to TGTATTTGCTCGACATCGCTGA, for which the sensor-assay potency score (higher = more potent) was found to be 0.246.
The sequence TTGTCTTGGACCATGTTCTGTA had a sensor-assay potency score (higher = more potent) of 0.134.
